Results as given in PubChem BioAssay AID463218 (Sanford-Burnham Center for Chemical Genomics, 2010).
Hit rate of the full screen: of about 4,400 compounds, about 3,700 (84%) were called active. The set was probably picked from earlier hits. These entries were drawn from the full list. Values without a mark were called inactive.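 Rule for the calls: active = inhibition above about 39% in either of two replicate wells at 20 µM (limit read from the data); inactive = the rest.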

assay: growth inhibition of tim23-1 ts yeast, retest – luminescence, single concentration, confirmation (AID 463218);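 note: temperature-sensitive tim23-1 mutant grown at 25 °C; 0% = DMSO wells with yeast and 100% = medium wells without yeast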; details: S. cerevisiae tim23-1 growth, BacTiter-Glo luminescence, 24 h; at 20 µM; stronger effect = higher value

Row | SMILES | inhibition
1 | O=C(NC(=S)NC1CCCCC1)c1ccc(Cl)cc1 | 53.2% (active)
2 | O=C(Oc1ccc([N+](=O)[O-])cc1)c1ccc2ccccc2n1 | 70.7% (active)
3 | COc1ccc(CS(=O)/C(Cl)=C(/Cl)C(=O)Nc2ccc(OC)nc2)cc1 (configuration not stated) | -9.55%
4 | O=C(Nc1ccccc1)c1nnsc1S(=O)(=O)c1ccc(Cl)cc1 | 93% (active)
5 | O=[N+]([O-])c1ccc2c(c1)Nc1nc3ccccc3nc1N2 | 48.9% (active)
6 | CC1CCCC(C)N1C(=O)CN1CCN(c2nc(-c3ccc(F)cc3)cs2)CC1 (configuration not stated) | 54.5% (active)
7 | CC1CC2=C(CC1/C=N/NC(N)=S)C(C)(C)CCC2 (configuration not stated) | 43.6% (active)
8 | COc1ccc(C(=O)NC(=S)NC2CCCCC2)cc1 | 59.2% (active)
9 | COC(C/C=C/C(=O)[C@@H](C)OCc1ccccc1)OC | 55.2% (active)
10 | COc1ccc(C(=O)O/N=C(\N)Cc2ccc(Cl)cc2Cl)cc1OC | 52.8% (active)
11 | Cc1ccc(S(=O)(=O)NC2CCCCCC2)cc1 | 37% (active)
12 | CN(C(=O)CC(NC(=O)c1ccccc1)(c1ccccc1)c1ccccc1)c1ccccc1 | 44.1% (active)
13 | CCOc1ccc(C(c2c(C)[nH][nH]c2=O)c2c(C)[nH][nH]c2=O)cc1OCC | 41.6% (active)
14 | O=C1CC(Sc2ncn[nH]2)C(=O)N1c1ccccc1 (configuration not stated) | 37.8%
15 | COc1ccc(C(=O)Nc2ccccc2C(=O)N/N=C/c2ccccc2OC)cc1 | 72% (active)
16 | C=C1CCC(N(O)c2cc(C)on2)C(=C)CCC2C1CC2(C)C (configuration not stated) | 44.8% (active)
17 | O=C1[C@@H](c2ccccc2)[C@@H](c2ccccc2)N1c1cccnc1 | 71.3% (active)
18 | N#C/C(=C\c1cccnc1)C(=O)Nc1ccc(SC(F)F)cc1 | 65.7% (active)
19 | COc1ccc(C(=O)Nc2ccccc2C(=O)N/N=C/c2ccc(O)c(OC)c2)cc1 | 98.3% (active)
20 | Cc1ccc2cc3cc(C(=O)N4CCCCCC4)oc3nc2c1 | 56% (active)
21 | COc1cc(/C=C2/C(=O)ON=C2C)ccc1OCc1cccc(F)c1 | 53.9% (active)
22 | O=C1C(=O)N(CC2COc3ccccc3O2)c2ccccc21 (configuration not stated) | 46.6% (active)
23 | COc1ccc(NC(=O)Nc2cccc3cccnc23)cc1 | 42.3% (active)
24 | CSC(=S)N/N=C/c1c[nH]c2ccccc12 | 52.5% (active)
25 | Cc1onc(NC(=O)c2ccc([N+](=O)[O-])o2)c1Br | 50.6% (active)
26 | Oc1c(Cl)cc(Cl)c(Cl)c1Cc1c(O)c(Cl)cc(Cl)c1Cl | 95.3% (active)

Row | SMILES | inhibition
27 | Cc1nn(-c2ccccc2)c(Cl)c1/C=C/C(=O)c1ccc(O)cc1 | 43.2% (active)
28 | Cc1cccc(NC(=O)c2nc(S(=O)(=O)Cc3ccccc3)ncc2Cl)c1 | -88.7%
29 | Cc1cc(N)n2nc(-c3ccc(C(C)(C)C)cc3)cc2n1 | 72.7% (active)
30 | O=C(/C=C/c1ccc(Cl)c([N+](=O)[O-])c1)c1cccnc1 | 73.4% (active)
31 | COc1ccc2nc(NC(=O)NC3CCCCC3)sc2c1 | 53.1% (active)
32 | COc1cc(/C=C(\C#N)c2nc3ccccc3[nH]2)ccc1O | 54.2% (active)
33 | O=C(COC(=O)c1ccc(O)cc1O)c1ccc2c(c1)OCCO2 | 21%
34 | O=C(Nc1cccc(F)c1)NC1CCCCCCC1 | 39.9% (active)
35 | Fc1ccccc1-c1cc2cc3c(cc2cn1)OCO3 | 59% (active)
36 | CC[C@]1(C(=O)OC)[C@H]2C(=O)N(Cc3ccccc3)C(=O)[C@H]2[C@H]2CN=C(SCc3ccc(Cl)cc3)N21 | 31.4%
37 | C/C(=N\NC(=S)NCc1ccccc1)c1ccc(Cl)cc1 | 36.7%
38 | O=C1c2ccccc2S(=O)(=O)N1CC(O)Cn1c2ccccc2c2ccccc21 (configuration not stated) | 90.8% (active)
39 | O=c1c2ccccc2[nH]c(=S)n1CCN1CCC(=C(c2ccc(F)cc2)c2ccc(F)cc2)CC1 | 41.8% (active)
40 | COC(=O)c1c(NC(=O)COc2ccc(Cl)cc2Cl)sc2c1CC(C)(C)NC2(C)C | 63.6% (active)
41 | CCCNc1ncnc2sc(C)c(C)c12 | 27.9%
42 | Cc1cccc(Nc2nc(-c3ccccc3)cs2)n1 | 23.9%
43 | CCc1nnc(NS(=O)(=O)c2ccc(NC(=S)NC(=O)/C=C/c3cccs3)cc2)s1 | 25.8%
44 | O=[N+]([O-])c1ccccc1S(=O)(=O)Nc1cccc2cccnc12 | 59.1% (active)
45 | Cc1ccc(C(=O)COc2cccc(NC(=O)c3ccco3)c2)cc1 | 52.7% (active)
46 | Cc1cc(C)nc(S/C=C/C(=O)c2ccccc2)n1 | 87.6% (active)
47 | O=C1c2cccc3c([N+](=O)[O-])ccc(c23)C(=O)N1CC1CCCO1 (configuration not stated) | 86.2% (active)
48 | COc1cc(/C=C2/C(=O)ON=C2C)ccc1OCc1ccccc1F | 55.5% (active)
49 | CC(C)Cn1c(N)c(C(=O)NCc2cccs2)c2nc3ccccc3nc21 | 46.1% (active)
50 | FC(F)(F)c1cccc(Nc2ncnc3ccccc23)c1 | 29%
51 | CC(=O)Oc1ccc(N(C(C)=O)S(=O)(=O)c2ccc3ccccc3c2)cc1Br | 52.9% (active)
52 | N/C(=N\OC(=O)c1cc(-c2ccccc2)nc2ccccc12)c1ccncc1 | 80.8% (active)

Row | SMILES | inhibition
53 | O=C(/C=C/Sc1ncn[nH]1)c1ccc(Cl)cc1 | 20.5%
54 | CCCc1c(C(=O)Nc2ccc(F)cc2)cnn1-c1ccccc1 | 30.4%
55 | Oc1ccccc1-c1cc(-c2ccc(Cl)cc2)n[nH]1 | -21.6%
56 | CCc1ccccc1NC(=O)CN(c1ccc(OC)cc1OC)S(=O)(=O)c1ccccc1[N+](=O)[O-] | 32.9%
57 | Cc1ccc(Nc2nc(-c3ccc(O)cc3O)cs2)nc1 | 70.4% (active)
58 | Clc1ccc(Nc2ccc3ccccc3n2)cc1 | 43.8% (active)
59 | Oc1ccc(Br)cc1/C=N/Nc1ccccn1 | 65.5% (active)
60 | COc1cc([N+](=O)[O-])ccc1NC(=O)COC(=O)CCOc1ccc(C)cc1 | 64.7% (active)
61 | Cc1ccc(-c2nn(C(C)(C)C)c3ncnc(N)c23)cc1 | 65.7% (active)
62 | CCOc1cc(NC(=O)c2ccccc2C(=O)O)c(OCC)cc1NC(=O)c1ccccc1F | 66.5% (active)
63 | CCOc1ccc(NC(=O)CCC(=O)N/N=C/c2ccc([N+](=O)[O-])s2)cc1 | 76.9% (active)
64 | CC(C)c1ccc(NC(=S)NC2CC3C=CC2C3)cc1 (configuration not stated) | 36.4%
65 | O=C1CSC(=S)N1c1ccc(Cl)c(Cl)c1 | 76% (active)
66 | Cc1ccc(Oc2cnn(-c3ccccc3)c(=O)c2Br)cc1 | 39.4% (active)
67 | Cc1nn(Cc2ccc(Cl)c(Cl)c2)c(C)c1NC(=O)c1cc(C2CC2)on1 | 59.7% (active)
68 | COc1cc(Br)cc(/C=N/c2ncn[nH]2)c1O | 85.5% (active)
69 | CCOc1cc(/C=C2\SC(N3CCCC(C)C3)=NC2=O)ccc1O (configuration not stated) | 43% (active)
70 | CCCCC(CC)CNC(=O)C(=O)C1C(=O)Nc2ccccc21 (configuration not stated) | 41.6% (active)
71 | COc1ccc(C(C[N+](=O)[O-])n2nc(C)cc2C)cc1 (configuration not stated) | 62% (active)
72 | Nc1ccccc1SC(C[N+](=O)[O-])c1ccccc1 (configuration not stated) | 89.4% (active)
73 | COc1ccc(C(=O)NCC(=O)N/N=C/c2ccc([N+](=O)[O-])o2)cc1OC | 75.6% (active)
74 | Oc1ccc2ccccc2c1C=Nc1ccccc1 | 65.5% (active)
75 | CCCc1[nH]nc2c1C(c1ccc(Br)s1)C(C#N)=C(N)O2 (configuration not stated) | 73.6% (active)
76 | CCN1/C(=C\c2ccc3ccccc3[n+]2CC)Sc2cc(C)ccc21 | 64.8% (active)
77 | O=C(Nc1nc(-c2ccco2)c(-c2ccco2)s1)c1ccco1 | 77.3% (active)
78 | Cc1ccc2c(c1)c1ncnc(N3CCc4ccccc4C3)c1n2C | 45.2% (active)

Row | SMILES | inhibition
79 | COC(=O)N/N=C/c1ccc(-c2ccc(Cl)c(Cl)c2)o1 | 43.3% (active)
80 | CNC(=O)/C(C#N)=C/c1c(F)cccc1Cl | 71.8% (active)
81 | O=C(NC(Nc1nc2ccc([N+](=O)[O-])cc2s1)(C(F)(F)F)C(F)(F)F)c1ccccc1 | 87.3% (active)
82 | Clc1ccc(Nc2nc(-c3cccs3)cs2)nc1 | 68.5% (active)
83 | N/C(=N\OC(=O)CC1CCCCC1)c1ccccc1 | 53.1% (active)
84 | Cc1ccccc1NCC(=O)N/N=C\c1ccc([N+](=O)[O-])s1 | 79.3% (active)
85 | CCc1ccc2oc(-c3ccc(N)cc3)nc2c1 | 58.8% (active)
86 | O=C(Nc1ccccc1)c1ccc2c(c1)OCCCO2 | 31.9%
87 | Cc1cc(C(=O)N/N=C\C(Br)=C\c2ccccc2)c(C)o1 | 50.8% (active)
88 | Cc1ccc2nc(-c3ccc(NC(=O)c4cccnc4)cc3)oc2c1 | 42.7% (active)
89 | Cc1cc(Nc2ccccc2)n(C(=O)c2ccc(N)cc2)n1 | 55.7% (active)
90 | O=C(NCc1ccc2c(c1)OCO2)c1c(O)nc2sccn2c1=O | 66.3% (active)
91 | Cn1nc(C(F)(F)F)c2cc(NC(=O)OCC(C)(C)C)sc21 | 41.3% (active)
92 | Cc1ccc(-c2ccc(/C=N/NC(=O)CN3CCOCC3)o2)cc1[N+](=O)[O-] | 76.8% (active)
93 | CCCC(=O)N1CCN(c2nnc(-c3ccc(C)cc3)c3ccccc23)CC1 | 16%
94 | O=C(Cc1c(F)cccc1Cl)Nc1ncc([N+](=O)[O-])s1 | 71.3% (active)
95 | Oc1c(CN2CCN(c3ccc(F)cc3)CC2)cc(Cl)c2cccnc12 | 54.9% (active)
96 | O=C(Nc1ccc2oc(-c3ccccc3F)nc2c1)c1ccco1 | 82.7% (active)
97 | CN(C)/N=C/c1cn(-c2ccccc2)nc1-c1cccnc1 | 43% (active)
98 | O=Cc1cn(-c2ccccc2)nc1-c1ccccn1 | 57.2% (active)
99 | COc1ccc(-c2nc3cc(C)ccn3c2NC2CCCCC2)cc1SC1CCCCC1 | 48.6% (active)
100 | COc1ccc(NC(=O)/C(Cl)=C(/Cl)S(=O)Cc2ccc(C)cc2)cn1 (configuration not stated) | 27.6%
101 | COc1ccc(CNC(=O)/C(C#N)=C/c2cccc(OC)c2OC)cc1 | 76.6% (active)
102 | Cc1cccc(C)c1NC(=O)C(Cl)C(=O)c1ccccc1 (configuration not stated) | 68.8% (active)
